Test results as given in PubChem BioAssay AID743279 (National Center for Advancing Translational Sciences (NCATS), 2014).
Hit rate of the full screen: of about 360,000 compounds, about 17,000 (4.7%) were called active. Roughly 5% stayed inconclusive and do not appear here. Many of the other results were omitted from the sample, so actives are more common in it than they were. Unmarked numbers belong to inactive results. Cut-off read from the data, not from the text of the source: active = activity change below about -50%; inconclusive = mostly about -30% to -49%; inactive = weaker than that.

Assay: qHTS for Inhibitors of Inflammasome Signaling: IL-1-beta AlphaLISA Primary Screen
Conditions: THP-1 LPS/ATP IL-1B secretion, 16 h; at 57.5 µM, stronger effect = lower value
In short: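 Secreted IL-1B measured by AlphaLISA bead assay after 16 h compound exposure of THP-1 cells; compounds (final up to 57.5 uM) added 1 h before LPS (250 ng/mL) and ATP (1.25 mM) stimulation; lower signal means less secretion.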
% is set by controls: 0 for no effect and ±100 for the full control effect.

Compound	activity change
CCOC(=O)C1CCN(C(=O)c2ccc3c(=O)n4nc(Nc5ccccc5CC)sc4nc3c2)CC1	-8.29%
O=C(CCl)Nc1ccc(Sc2ccc(NC(=O)CCl)cc2)cc1	-101% (active)
CCOC(=O)N1CCN(C(=O)CNC(=O)Cc2ccc(Cl)cc2)CC1	-0.466%
COc1ccc(CN2C(=O)C(CC(=O)NCCN3CCOCC3)CC(C(=O)N(C(C)C)C(C)C)=C2C)cc1 (stereo unspecified)	15.9%
CCn1c(SCC(=O)Nc2nc(C)cs2)nnc1C(C)NC(=O)c1ccccc1 (stereo unspecified)	-6.67%
COc1ccc(S(=O)(=O)N(C)C)cc1NC(=O)COC(=O)c1n[nH]c2ccccc12	-8.2%
O=C(NCc1ccccc1)c1onc(CSc2nc3ccccc3[nH]2)c1C(=O)NCc1ccccc1	-5.65%
COc1ccc(N)cc1NC(=O)CN1CCOCC1	3.53%
CC(C)(C)OC(=O)N1CCN(C(=O)c2[nH]c(C(F)(F)F)nc2-c2ccccc2)CC1	13.4%
CC(=O)N(O)CCCCCNC(=O)CCC(=O)N(O)CCCCCNC(=O)CCC(=O)N(O)CCCCCNC(=O)CCC(=O)O	21.7%
C[C@@H]1CN([C@@H](C)CO)C(=O)CCCn2nncc2CO[C@H]1CN(C)C(=O)Nc1ccc(C(F)(F)F)cc1	-7.03%
CC1(C(=O)NCc2ccc3c(c2)OCO3)CCN1C(=O)Cc1cccc2ccccc12 (stereo unspecified)	-20.8%
O=C(Nc1cccc(F)c1)NC1CCCc2ccccc21 (stereo unspecified)	-9.52%
COc1ccc(N2C(=O)C3C(C2=O)C(C(=O)c2ccccc2)N2CCCC32)cc1 (stereo unspecified)	-82.1% (active)
CCC(C)N1C(=O)S/C(=C/c2ccc(Sc3nc4ccccc4[nH]3)o2)C1=O (stereo unspecified)	-96.1% (active)
COc1ccc(/C=C2\SC(=S)N(CCC(=O)N3CCOCC3)C2=O)cc1OC	-10.5%
O=C(C[n+]1ccc2c(c1)nnn2-c1ccccc1)c1ccc(Cl)cc1	-56.5% (active)
C/C(=N/Nc1ccc(Cl)cc1)c1cnnc(-c2ccccc2)n1	58.2%
O=C(Nc1ccc(Cl)cn1)c1ccc2c(c1)OCCO2	2.51%
COc1cccc(C=CC(=O)C=CC=Cc2ccccc2)c1	-59.4% (active)
COc1cc(OC)c(C(=O)NC2CC(C)(C)NC(C)(C)C2)cc1OC	0%
Cn1c(=O)c2c(ncn2CCc2ccccc2)n(C)c1=O	26.6%
Cc1cccc(NC(=S)NCCN(C2CCCCC2)C2CCCC2)c1	-63.3% (active)

Compound	activity change
CN(CC(=O)NCc1ccncc1)S(=O)(=O)c1ccc(Br)cc1	11.2%
Cc1ccc2nc(-c3cccnc3)c(NC3CCCC3)n2c1	-1.15%
O=C(CN1C(=O)NC2(CCOc3ccccc32)C1=O)NCc1ccc(F)cc1 (stereo unspecified)	-15.8%
COc1ccc(C(=O)NCC(=O)N/N=C/c2cccnc2)cc1	16.9%
OCCNc1nc(Nc2ccc(Cl)c(Cl)c2)nc2ccccc12	-92.5% (active)
CCOc1ccccc1/C=N/Nc1nc2ccccc2o1	0%
CCCc1ccc(S(=O)(=O)N2CCN(C(=O)c3cc(C)on3)CC2)cc1	21.7%
O=c1ccnc(Nc2ccc(Cl)cc2)[nH]1	0%
CCn1ccnc1CN(C)C(=O)c1cc(COc2ccc(-n3cncn3)cc2)on1	21.7%
COc1cc(Cn2c3ccc(NC(=O)CC(C)c4ccccc4)cc3c(=O)n2C)ccc1F (stereo unspecified)	-18%
CCC(C)(C)n1nnnc1CN1CCN(c2nc3ccc(C)cc3cc2C#N)CC1	-68.2% (active)
Cc1cccc(C)c1NC(=O)N1CC(C)OC(C)C1 (stereo unspecified)	-6.92%
COc1ccc(C(=O)Nc2ccc(F)cc2F)cc1	-11.8%
Cc1ccc(-c2noc(CSc3nnnn3-c3ccccc3)n2)cc1	-64.8% (active)
O=C(Cc1ccc(S(=O)(=O)N2CCOCC2)s1)NCCOc1ccccc1F	6.24%
CSc1ccc(CN2CCC2(C)C(=O)NCc2ccccc2Br)cc1 (stereo unspecified)	35.5%
COc1ccc(OC)c(NC(=O)c2cc(-c3cc(F)ccc3OCC3CCCO3)n[nH]2)c1 (stereo unspecified)	0%
CCCCC(C(=O)OCC(=O)c1ccc(OC)cc1)N1C(=O)c2ccccc2C1=O (stereo unspecified)	-57.4% (active)
Cc1ccccc1CS(=O)(=O)CC1(O)CCN(C(=O)c2cccc(C(F)(F)F)c2)CC1	9.6%
O=C(COc1ccccc1F)Nc1nc(-c2ccccn2)cs1	33.3%
CSc1ccc(CCNC(=O)CS(=O)(=O)Cc2nc(-c3ccccc3F)oc2C)cc1	9.85%
C/C(=N\N(C)C)c1ccc(OCCOc2ccc([N+](=O)[O-])cc2)cc1	-52.7% (active)
COc1ccc(/C=C2\SC(=S)N(CCCC(=O)NC3CCCC3)C2=O)cc1OC	7.66%

Compound	activity change
CSc1ncc(C(=O)NCCCc2ccccc2)c(C)n1	0%
COCCN(C(=O)C(C)N1C(=O)c2ccccc2C1=O)c1c(N)n(CC(C)C)c(=O)[nH]c1=O (stereo unspecified)	13.1%
CC1CC(C)CN(CCOc2cccc3ccccc23)C1 (stereo unspecified)	-68.4% (active)
CCOc1ccccc1Oc1cn[nH]c1-c1ccc(OC)cc1O	18.7%
Cn1cnnc1Sc1ccc(CN2CCN(C3CCCC3)C(CCO)C2)o1 (stereo unspecified)	0.321%
CC(=O)c1ccc(S(=O)(=O)NCc2nnnn2-c2ccccc2)cc1	8.11%
NC(=O)NC(CC(=O)NNC(=O)c1ccccn1)c1ccc(Cl)cc1 (stereo unspecified)	99.7%
COc1ccc(NC(=S)Nc2ccc(S(N)(=O)=O)cc2)c(C)c1	-12.2%
COc1ccc(S(=O)(=O)N2CCN(CC(=O)N3CCNC3=O)CC2)cc1OC	-22%
NC(=O)c1ncn([C@@H]2O[C@H](CN=C3NS(=O)(=O)c4ccccc43)[C@@H](O)[C@H]2O)n1	21.3%
CCOC(=O)/C(=N\Nc1ccccc1[N+](=O)[O-])c1csc(Nc2ccccc2)n1	1.73%
CCc1cccc(C)c1NC(=O)COC(=O)CNC(=O)c1cccs1	16.5%
O=C(Nc1nonc1-c1ccc(Cl)cc1)c1ccco1	26.6%
COc1ccc(C2CC(c3cccs3)=NN2C(=O)CSc2nncs2)cc1OC (stereo unspecified)	-14.9%
CC[C@]12c3[nH]c4cc(CCC(=O)N(C)C)ccc4c3CCN1C(=O)[C@@H](CC(=O)NCCCN(C)C)C[C@@H]2C(=O)N1CCN(C(=O)c2ccco2)CC1	0%
CCCCOc1ccc(NC(=O)CSCC(=O)OCC)cc1	-3.32%
CCC(C(=O)Nc1c(C)cccc1C)n1c(-c2cc(C)cs2)nc2ccccc21 (stereo unspecified)	-9.28%
COc1cccc(CNC(=O)COC(=O)CN2C(=O)NC3(CCCCC3C)C2=O)c1 (stereo unspecified)	8.38%
COc1ccc(/C=C(\C#N)c2c[nH]c3ccccc23)cc1	-102% (active)
CCOC(=O)c1cc(C)nc(S(C)(=O)=O)c1C#N	-106% (active)
Cc1ccc(N(C(=O)Cc2cccs2)C(C(=O)NCC2CCCO2)c2ccncc2)cc1 (stereo unspecified)	-6.16%
CCCCCCCCNS(=O)(=O)CCNC1CCCCC1	-65.1% (active)
COCc1c(N)c(C)nc(Cl)c1C#N	0%

Compound	activity change
CCOC1=C2[C@@H](CN(S(=O)(=O)c3ccc(C)cc3)[C@H]2c2ccccc2F)[C@H]2C(=O)N(Cc3ccccc3)C(=O)[C@H]2C1	0.677%
Cc1cccc(-c2cnc(C(O)c3cc(C)cc(C)c3)[nH]2)c1 (stereo unspecified)	-1.76%
COc1ccc(S(=O)(=O)N2CCCCCC2)cc1C(=O)N(C)Cc1cccc(OC)c1OC	-8.59%
CCCCCCSc1ccc(-c2nc3ccc(Cl)cn3c2NCc2ccccc2)cc1	-8.09%
C=CCN(CC=C)C(=O)COC(=O)c1n[nH]c2ccccc12	18.7%
COc1ccc(CCNC(=O)c2ccc(NC(=O)CC3SC(N4CCCCC4)=NC3=O)cc2)cc1OC (stereo unspecified)	-53.6% (active)
O=C(O)CSc1nccc2ccccc12	-61.2% (active)
O=C(CN1CCCCCC1)N1c2ccccc2Sc2ccc(C(F)(F)F)cc21	-60% (active)
Cc1ccc(N2C(=O)C(CC(=O)Nc3cccc(F)c3)N(CCc3ccncc3)C2=O)cc1 (stereo unspecified)	-0.0392%
CCOCCCNc1c(CC)c(C)c(C#N)c2nc3ccccc3n12	-7.67%
O=C(OCC(=O)N1CCCCCC1)c1cccc(Cl)c1Cl	9.58%
O=C(c1cccs1)C1C(c2ccc(Br)cc2)NC(=S)NC1(O)C(F)(F)F (stereo unspecified)	-6.17%
COC1=CC(=O)OC(c2ccc(OC)cc2)C1 (stereo unspecified)	-17.1%
CC(C)C1N=C2c3ccccc3N=C(SCC(=O)c3ccc(O)c(O)c3)N2C1=O (stereo unspecified)	41.9%
Oc1ccc(/C=N/N(Cc2ccccc2)c2ccccc2)cc1	-72.7% (active)
CCCCNC(=O)c1nc(C2CCN(S(=O)(=O)c3ccc(F)c(F)c3)CC2)oc1-c1cccc(C(F)(F)F)c1	11.8%
O=c1[nH]cnc2c1c(-c1ccccc1)cn2-c1ccc(F)cc1	-91.8% (active)
CN1CCN(CCC(=O)N/N=C/C=C2\N(C)c3ccccc3C2(C)C)CC1	10.2%
O=C(Nc1cccc(Br)c1)c1ccc2snnc2c1	-14.1%
CC(OC(=O)CCC(=O)c1ccccc1)C(=O)Nc1ccc(F)cc1 (stereo unspecified)	9.85%
CC1CCCC(NC(=O)COC(=O)c2ccccc2C(=O)N(C)C2CCCCC2)C1C (stereo unspecified)	-16.9%
CC1=CC(=NNS(=O)(=O)c2ccc([N+](=O)[O-])cc2)CC(C)(C)C1	8.3%
